The text below walks through data of PubChem BioAssay (Tox21).

Molecules are shown by their SMILES. Values without a mark were called inactive. Results filed as inconclusive are left out. Activity calls are given as the source filed them. Unless noted, the call rests on the fitted dose curve; in most records, active means well fitted curve in the direction sought with a large enough effect in the repeat runs; inconclusive means weak or mixed curves; inactive means no such curve, though single readings can be large; an effect the other way counts as inactive or inconclusive.

Assay [1] is described as follows: qHTS assay to identify small molecule antagonists of the sonic hedgehog signaling (Shh) pathway (AID 1259369; calls by dose curve; further: nearly all actives have a fitted effect of over 45% in size; further: potency means the concentration at half of the fitted maximal effect). The gist of the method:
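3T3Gli1-Luc, conditioned-medium-stimulated, 24hr cpd, 37C/5% CO2; Gli1-driven firefly Luc luminescence after 30min RT with luciferase reagent. Cells plated 4hr before cpd.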
Background: Quantitative high-throughput screening tests each substance at several concentrations.

Assay [2] concerns the target Estrogen receptor beta (Homo sapiens) (UniProt Q92731). In words: qHTS assay to identify small molecule antagonists of the estrogen receptor beta (ER-beta) signaling pathway (AID 1259378; active means well fitted inhibition curve with a large enough effect in the signal ratio in the repeat runs, not every such curve was filed as active; the % refers to the signal ratio). Put shortly:
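Antagonist mode: compounds added to beta-lactamase reporter HEK293T ER-beta-UAS cells stimulated with E2 (1nM final), 16 hr at 37C. LiveBLAzer B/G FRET substrate, 2 hours room temperature, fluorescence read-out.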

The nature of assay [3]: qHTS assay to identify small molecule agonists of the androgen receptor (AR) signaling pathway in the presence of an antagonist - cell viability counter screen (AID 1259379). Further: nearly all actives have a fitted effect of over 25% in size. Further: potency means the concentration at half of the fitted maximal effect.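 On activity change, negative = cytotoxicity: MDA-kb2 human breast cancer cells carrying an MMTV luciferase reporter; series mostly up to about 92 µM.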 Put shortly: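 Cells: MDA-kb2 (MMTV-luc, AR and GR elements), 3,000/well, 5 hr settle. Added: nilutamide 3.0uM final, then compounds (15 conc.). Incubation: 16 hr, 37C, no CO2. Read-out: CellTiter-Fluor, 1 hr, fluorescence.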

Assay [4] can be described thus: qHTS assay to identify small molecule agonists of the estrogen receptor beta (ER-beta) signaling pathway - cell viability counter screen (AID 1259380). Further: nearly all actives have a fitted effect of over 30% in size. Put shortly: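 HEK293T ER-beta-UAS-bla; 2% CS-FBS; 6 hr pre-plate, 16 hr cpd at 37C/5% CO2; LiveBLAzer read first, then CellTiter-Glo 30 min RT, luminescence.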
A short description of assay [5]: qHTS assay to identify small molecule antagonists of the estrogen receptor beta (ER-beta) signaling pathway - cell viability counter screen (AID 1259382).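 Further: HEK293T cells carrying ER-beta-UAS-bla reporter stimulated with estradiol; series mostly up to about 92 µM; nearly all actives have a fitted effect of over 55% in size.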 Put shortly:
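Cells: ER-beta-UAS-bla HEK293T, 2,000/well, 2% CS-FBS, 6 hr settle. Cpd + E2 (1nM final), 16 hr, 37C/5% CO2. Bla FRET substrate 2 hr RT, then CellTiter-Glo 30 min RT, luminescence.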

The target of assay [6] is Estrogen receptor (Homo sapiens) (UniProt P03372). In words: qHTS assay to identify small molecule agonists of the estrogen receptor alpha (ER-alpha) signaling pathway in the presence of an antagonist (AID 1259383; calls by dose curve; further: top concentration of the series differs between compounds; nearly all actives have a fitted effect of over 15% in size). Put shortly: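 VM7Luc4E2, endog. ER-alpha + 4×ERE-luc; charcoal-stripped FBS, phenol red-free, 5 d; 24hr plating; +10.0nM ICI-182,780 (final); cpds 15 conc, 22hr, 37C/5% CO2; ONE-Glo luminescence.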
Estrogen receptor (Homo sapiens), sequence (P03372 whole entry, looked up): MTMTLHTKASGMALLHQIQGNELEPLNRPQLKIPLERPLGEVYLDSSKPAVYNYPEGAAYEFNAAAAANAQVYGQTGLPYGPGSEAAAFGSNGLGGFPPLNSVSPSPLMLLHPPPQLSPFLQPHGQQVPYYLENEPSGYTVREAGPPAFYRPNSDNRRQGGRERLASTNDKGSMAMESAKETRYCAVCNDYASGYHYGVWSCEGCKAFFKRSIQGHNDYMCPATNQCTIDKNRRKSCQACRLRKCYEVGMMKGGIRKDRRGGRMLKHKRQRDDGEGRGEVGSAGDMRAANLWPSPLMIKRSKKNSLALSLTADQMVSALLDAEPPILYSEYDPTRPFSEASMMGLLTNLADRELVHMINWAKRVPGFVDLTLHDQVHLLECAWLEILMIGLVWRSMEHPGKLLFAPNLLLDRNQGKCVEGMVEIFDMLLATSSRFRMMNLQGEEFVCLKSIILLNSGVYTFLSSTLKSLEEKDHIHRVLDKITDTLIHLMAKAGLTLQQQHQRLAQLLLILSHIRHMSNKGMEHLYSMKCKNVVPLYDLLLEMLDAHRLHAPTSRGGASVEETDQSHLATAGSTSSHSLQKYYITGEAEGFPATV

For assay [7], the target named is Thyrotropin receptor (Homo sapiens) (UniProt P16473). In words: qHTS assay to identify small molecule antagonists of the thyroid stimulating hormone receptor (TSHR) signaling pathway (AID 1259385; calls by dose curve; further: nearly all actives have a fitted effect of over 20% in size). Put shortly:
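Antagonist mode: compound-treated TSHR-expressing HEK293 cells were stimulated with 1.5 ng/mL TSH (final) in presence of Ro20-1724 for 30 min at RT. HTRF cAMP detection after 1 h; each compound tested at 15 concentrations, triplicate.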

The nature of assay [8]: qHTS assay to identify small molecule agonists of the estrogen receptor alpha (ER-alpha) signaling pathway in the presence of an antagonist - cell viability counter screen (AID 1259386).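 Further: series mostly up to about 92 µM; cells exposed to compounds for 22 h at 37 °C before the viability read; nearly all actives have a fitted effect of over 30% in size.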 Put shortly:
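VM7Luc4E2, stripped-serum pre-culture 5 d; 24hr plating; +ICI-182,780 10.0nM final; cpds 15 conc, 22hr, 37C/5% CO2; CellTiter-Fluor added at 21hr, fluorescence 1hr later.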

Assay [9] deals with Progesterone receptor (Homo sapiens) (UniProt P06401). In words: qHTS assay to identify small molecule agonists of the progesterone receptor (PR) signaling pathway (AID 1346784; calls by dose curve; further: nearly all actives have a fitted effect of over 30% in size). Put shortly:
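Using charcoal-stripped serum (2%) to limit endogenous steroids, PR-UAS-bla HEK 293T cells received compounds for 16 hr at 37C after 6 hr plating; beta-lactamase FRET fluorescence was recorded following 2 hr substrate loading at room temperature.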

For assay [10] the target is unchanged. Description: qHTS assay to identify small molecule antagonists of the progesterone receptor (PR) signaling pathway (AID 1346795; active means well fitted inhibition curve with a large enough effect in the signal ratio in the repeat runs, not every such curve was filed as active; the % refers to the signal ratio; further: potency means the concentration at half of the fitted maximal effect). The gist of the method: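 Inhibition of R5020-induced (1 nM final) beta-lactamase reporter signal in PR-UAS-bla HEK293T cells was scored by FRET fluorescence after overnight (16 hr) compound treatment.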
A short description of assay [11]: qHTS assay to identify small molecule antagonists of the progesterone receptor (PR) signaling pathway - cell viability counter screen (AID 1346798). Further: series mostly up to about 92 µM; nearly all actives have a fitted effect of over 50% in size. The gist of the method: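 ATP content as viability readout: CellTiter-Glo luminescence, 30 min room temperature, in PR-UAS-bla HEK293T cells after 16 hr compound/R5020 treatment at 37C and 5% CO2.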
The nature of assay [12]: qHTS assay to identify small molecule agonists of the progesterone receptor (PR) signaling pathway - cell viability counter screen (AID 1346799; calls by dose curve; further: nearly all actives have a fitted effect of over 45% in size). The gist of the method: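 Cytotoxicity in PR-bla HEK293T cells: 16 h compound, 37C; CellTiter-Glo added post-FRET read; luminescence after 30 min RT.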
Assay [13] can be described thus: qHTS assay to identify small molecule antagonists of the TGF-beta/Smad signaling pathway - cell viability counter screen (AID 1346824). Further: nearly all actives have a fitted effect of over 50% in size. Put shortly: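 Cytotoxicity counter-screen run in the same wells as the beta-lactamase Smad reporter read: CellTiter-Glo luminescence after 30 min at room temperature. HEK 293T SBE-bla cells had 5 hr compound exposure at 37 C with TGF-beta1 (0.25 ng/mL stock).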

Assay [14] in a line: qHTS assay to identify small molecule agonists of the TGF-beta/Smad signaling pathway - cell viability counter screen (AID 1346829). Further: top concentration of the series differs between compounds; nearly all actives have a fitted effect of over 45% in size. Put shortly: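 Here the cytotoxicity of library compounds is measured in SBE-bla HEK 293T cells treated for 5 hr, using CellTiter-Glo added to wells already read for the beta-lactamase reporter.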
Assay [15] in a line: qHTS assay to identify small molecule agonists of the TGF-beta/Smad signaling pathway (AID 1346859; active means well fitted activation curve with a large enough effect in the signal ratio in the repeat runs, not every such curve was filed as active; the % refers to the signal ratio; further: series mostly up to about 77 µM). Put shortly: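 Stable Smad binding element-beta-lactamase HEK 293T cells; 5 hr compound exposure at 37 C under 5% CO2; 2 hr room-temperature substrate step; fluorescence excited at 405 nm, collected at 460 nm and 530 nm.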
In assay [16] the target is Thyrotropin-releasing hormone receptor (Homo sapiens) (UniProt P34981). In words: qHTS assay to identify small molecule antagonists of the thyrotropin-releasing hormone receptor (TRHR) signaling pathway (AID 1346877; active means well fitted inhibition curve with a large enough effect in the repeat runs, not every such curve was filed as active; further: series mostly up to about 51 µM). Put shortly:
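Intracellular calcium fluorescence, read kinetically every second over 3 min, reports TRH-evoked signalling in HEK293 cells carrying TRHR. Test compounds were added 5 min ahead of a 1 nM TRH challenge.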

In assay [17] the target is Androgen receptor (Homo sapiens) (UniProt P10275). In words: qHTS assay to identify small molecule agonists of the androgen receptor (AR) signaling pathway in the presence of an antagonist (AID 1259381; calls by dose curve; further: nearly all actives have a fitted effect of over 15% in size). The gist of the method:
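MDA-kb2 cells, 3,000/well, rested 5hr at 37C/0% CO2 → nilutamide 3.0uM final or buffer → compounds, 15 conc. → 16hr at 37C → ONE-Glo, 30min RT → luminescence.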

Assay [18] concerns the target Thyrotropin-releasing hormone receptor (Homo sapiens) (UniProt P34981). Description: qHTS assay to identify small molecule agonists of the thyrotropin-releasing hormone receptor (TRHR) signaling pathway (AID 1346891; calls by dose curve;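 further: HEK293 cells expressing TRHR with calcium dye readout; series mostly up to about 58 µM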). Put shortly:
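In 1536-format, 1500 TRHR-Hek293 cells per well grew 18 h, took up calcium dye for 2 h at 37 °C, received compound, and were read kinetically; 15-point titrations, triplicates.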

Assay [19] is described as follows: qHTS assay to identify small molecule agonists or antagonists of the thyroid stimulating hormone receptor (TSHR) signaling pathway - wild type cell line counter screen (AID 1259384; calls by dose curve). The gist of the method: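 Counter screen in untransfected Hek293: compounds (15-point titration, triplicate) plus phosphodiesterase inhibitor Ro20-1724 added after 18 h plating; 30 min RT. Intracellular cAMP via competitive d2/cryptate immunoassay, 1 h incubation.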

In assay [20] the target is Estrogen receptor beta (Homo sapiens) (UniProt Q92731). Description: qHTS assay to identify small molecule agonists of the estrogen receptor beta (ER-beta) signaling pathway (AID 1259377; active means well fitted activation curve with a large enough effect in the signal ratio in the repeat runs, not every such curve was filed as active; the % refers to the signal ratio). The gist of the method:
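In HEK293T cells bearing a UAS-beta-lactamase reporter under ER-beta control, DMSO-delivered compounds were incubated for 16 hr at 37C. Activity was detected as fluorescence 2 hours after LiveBLAzer B/G FRET substrate addition.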
On the % scale 0 is the no-effect control and ±100 the full control effect.

Thyrotropin-releasing hormone receptor (Homo sapiens), sequence (P34981 whole entry, looked up): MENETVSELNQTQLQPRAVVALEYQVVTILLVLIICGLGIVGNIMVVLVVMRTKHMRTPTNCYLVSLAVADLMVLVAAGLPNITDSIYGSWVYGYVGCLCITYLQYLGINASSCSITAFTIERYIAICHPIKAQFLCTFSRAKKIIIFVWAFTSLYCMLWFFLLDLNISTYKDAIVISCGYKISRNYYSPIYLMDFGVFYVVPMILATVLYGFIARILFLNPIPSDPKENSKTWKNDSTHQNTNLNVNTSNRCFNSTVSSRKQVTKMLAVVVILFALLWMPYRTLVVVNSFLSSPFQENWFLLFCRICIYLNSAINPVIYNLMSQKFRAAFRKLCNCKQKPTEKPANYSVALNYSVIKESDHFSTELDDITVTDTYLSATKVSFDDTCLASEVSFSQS
Estrogen receptor beta (Homo sapiens), sequence (Q92731 whole entry, looked up): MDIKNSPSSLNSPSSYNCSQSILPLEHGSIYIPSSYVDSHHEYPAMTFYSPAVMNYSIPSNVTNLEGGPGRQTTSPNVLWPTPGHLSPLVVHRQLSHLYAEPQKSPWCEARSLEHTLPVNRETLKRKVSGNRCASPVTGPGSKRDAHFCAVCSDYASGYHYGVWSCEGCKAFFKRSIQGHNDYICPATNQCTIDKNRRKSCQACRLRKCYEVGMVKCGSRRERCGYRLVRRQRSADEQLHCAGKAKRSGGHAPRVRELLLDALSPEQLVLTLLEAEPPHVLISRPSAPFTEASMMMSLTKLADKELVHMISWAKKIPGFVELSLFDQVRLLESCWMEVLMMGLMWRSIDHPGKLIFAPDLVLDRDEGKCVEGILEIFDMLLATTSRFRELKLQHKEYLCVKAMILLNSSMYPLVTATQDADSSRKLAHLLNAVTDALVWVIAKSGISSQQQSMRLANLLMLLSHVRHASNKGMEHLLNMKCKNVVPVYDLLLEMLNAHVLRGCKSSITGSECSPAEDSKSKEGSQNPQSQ
Progesterone receptor (Homo sapiens), sequence (P06401 whole entry, looked up): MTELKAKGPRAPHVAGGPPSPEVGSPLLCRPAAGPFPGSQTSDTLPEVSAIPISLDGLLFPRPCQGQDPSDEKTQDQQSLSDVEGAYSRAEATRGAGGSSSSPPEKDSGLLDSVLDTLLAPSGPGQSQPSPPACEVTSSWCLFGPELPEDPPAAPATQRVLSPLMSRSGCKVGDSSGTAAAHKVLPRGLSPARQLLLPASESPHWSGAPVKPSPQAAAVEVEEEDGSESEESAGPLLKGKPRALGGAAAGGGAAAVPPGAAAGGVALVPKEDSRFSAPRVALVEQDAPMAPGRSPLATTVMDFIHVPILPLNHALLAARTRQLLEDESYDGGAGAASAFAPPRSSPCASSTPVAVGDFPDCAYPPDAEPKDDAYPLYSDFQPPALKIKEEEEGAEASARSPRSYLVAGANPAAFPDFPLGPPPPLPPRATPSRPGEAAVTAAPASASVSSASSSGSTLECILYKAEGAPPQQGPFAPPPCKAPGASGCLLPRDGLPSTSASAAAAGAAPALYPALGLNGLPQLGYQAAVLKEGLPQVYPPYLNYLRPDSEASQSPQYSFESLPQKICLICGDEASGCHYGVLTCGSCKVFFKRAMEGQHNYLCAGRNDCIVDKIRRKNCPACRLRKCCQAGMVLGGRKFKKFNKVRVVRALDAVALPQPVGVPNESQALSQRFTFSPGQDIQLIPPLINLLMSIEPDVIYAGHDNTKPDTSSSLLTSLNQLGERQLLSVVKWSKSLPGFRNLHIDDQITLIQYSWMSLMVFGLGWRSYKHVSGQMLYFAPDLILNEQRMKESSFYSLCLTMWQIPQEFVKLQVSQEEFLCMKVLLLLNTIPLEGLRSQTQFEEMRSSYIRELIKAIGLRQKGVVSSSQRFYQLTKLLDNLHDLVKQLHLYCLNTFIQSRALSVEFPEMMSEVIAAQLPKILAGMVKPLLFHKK
Thyrotropin receptor (Homo sapiens), sequence (P16473 whole entry, looked up): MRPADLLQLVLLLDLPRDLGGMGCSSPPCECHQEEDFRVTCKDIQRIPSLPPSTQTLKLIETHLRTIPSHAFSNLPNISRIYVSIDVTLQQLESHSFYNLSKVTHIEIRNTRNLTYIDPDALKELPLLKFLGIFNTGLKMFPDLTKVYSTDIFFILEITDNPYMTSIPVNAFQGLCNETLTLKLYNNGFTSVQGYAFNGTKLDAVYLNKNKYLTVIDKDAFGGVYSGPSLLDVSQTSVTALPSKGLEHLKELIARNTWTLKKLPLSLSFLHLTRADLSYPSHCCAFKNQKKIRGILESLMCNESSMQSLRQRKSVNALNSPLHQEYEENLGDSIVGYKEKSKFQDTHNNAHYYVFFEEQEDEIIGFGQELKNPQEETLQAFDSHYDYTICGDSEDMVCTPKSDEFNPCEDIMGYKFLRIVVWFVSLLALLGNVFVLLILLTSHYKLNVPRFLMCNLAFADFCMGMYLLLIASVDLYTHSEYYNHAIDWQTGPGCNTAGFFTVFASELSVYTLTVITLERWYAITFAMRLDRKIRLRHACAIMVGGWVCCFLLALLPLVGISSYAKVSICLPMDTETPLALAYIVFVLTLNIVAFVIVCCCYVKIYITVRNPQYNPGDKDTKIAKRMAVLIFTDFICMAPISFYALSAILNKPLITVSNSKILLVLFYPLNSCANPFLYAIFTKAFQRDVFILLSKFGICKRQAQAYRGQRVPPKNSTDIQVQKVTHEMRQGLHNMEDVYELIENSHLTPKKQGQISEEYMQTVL
Androgen receptor (Homo sapiens), sequence (P10275 whole entry, looked up): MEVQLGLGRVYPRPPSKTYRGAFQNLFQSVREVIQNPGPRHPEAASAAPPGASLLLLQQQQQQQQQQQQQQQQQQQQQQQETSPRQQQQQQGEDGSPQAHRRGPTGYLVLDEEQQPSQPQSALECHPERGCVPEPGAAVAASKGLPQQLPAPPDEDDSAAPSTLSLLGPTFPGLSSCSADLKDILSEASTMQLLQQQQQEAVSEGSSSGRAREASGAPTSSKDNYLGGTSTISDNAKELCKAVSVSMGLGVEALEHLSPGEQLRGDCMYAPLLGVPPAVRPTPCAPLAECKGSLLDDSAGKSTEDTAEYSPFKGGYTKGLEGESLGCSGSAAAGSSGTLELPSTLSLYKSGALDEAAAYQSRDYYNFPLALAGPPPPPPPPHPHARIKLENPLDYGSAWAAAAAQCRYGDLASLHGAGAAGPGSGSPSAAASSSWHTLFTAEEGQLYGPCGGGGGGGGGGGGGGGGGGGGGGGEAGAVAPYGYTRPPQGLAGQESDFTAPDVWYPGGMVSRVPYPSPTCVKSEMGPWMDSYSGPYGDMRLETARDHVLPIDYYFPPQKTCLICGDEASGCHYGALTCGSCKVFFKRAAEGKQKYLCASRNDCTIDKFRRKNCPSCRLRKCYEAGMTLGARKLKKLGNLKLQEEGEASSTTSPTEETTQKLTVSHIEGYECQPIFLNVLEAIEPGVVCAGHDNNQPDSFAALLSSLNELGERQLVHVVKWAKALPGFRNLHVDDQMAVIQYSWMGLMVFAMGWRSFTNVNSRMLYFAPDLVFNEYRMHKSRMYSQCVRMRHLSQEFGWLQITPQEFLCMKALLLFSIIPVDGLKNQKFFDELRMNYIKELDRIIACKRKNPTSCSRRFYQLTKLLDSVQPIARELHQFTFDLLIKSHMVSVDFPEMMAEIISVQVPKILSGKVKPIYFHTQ

For the molecule `CC#N`, the Potency entry in assay [1], in assay [2], in [3], in [4], in assay [5] and in assay [6] was “inactive” in each case. Moreover, the Potency entry in [7], in assay [8], in assay [9], in assay [10], in assay [11] and in [12] was “inactive” throughout. Also, the call in [13], in [14], in assay [15] and in assay [16] was inactive.
In the case of `CC(C)=CC=O`, the Potency entry in assay [1], in [2], in assay [3], in assay [4], in [17] and in [5] was “inactive” throughout. Also, the Potency entry in assay [6], in assay [8], in [11], in assay [12] and in assay [18] was “inactive” throughout. The result in assay [13], in [14], in assay [15] and in [16] was inactive.
With `CCCCCCCCCCCCCCCCBr`, the activity change, negative = inhibition in assay [1] is 18.7% [at 19 µM]; in assay [7] it was -0.923% [at 19 µM]; in assay [10], -0.513% [at 18.9 µM]. Moreover, the activity, negative = inhibition in assay [2] was 8% [at 19 µM]. For the same molecule, the activity change, negative = cytotoxicity in assay [3] is 1.54% [at 19 µM]; in assay [5], -0.0957% [at 19 µM]; in assay [8], 0.981% [at 19 µM]; in assay [11], 0.653% [at 18.9 µM]; in assay [12], 9.85% [at 19 µM]; in assay [14], -1.12% [at 15.8 µM]. Moreover, the activation was -0.645% [at 19 µM] in [6], 1.24% [at 19 µM] in assay [9] and -2.16% [at 15.8 µM] in assay [15]. Besides, the cAMP activity change in [19] is -0.461% [at 18.9 µM]. In assay [13], the viability change, negative = cytotoxic is -3.09% [at 15.8 µM].
As to `O=Cc1c(Cl)cccc1Cl`, the Potency entry in assay [1], in assay [2], in assay [3], in assay [4], in [5] and in assay [6] was “inactive” each time. The Potency entry in [7], in [8], in [9], in [10], in assay [11] and in assay [12] was “inactive” throughout. In addition, the Potency entry in assay [18] is “inactive”. In addition, the call in [19], in [13], in assay [14], in assay [15] and in assay [16] was inactive.
Consider `CN(C)C(=O)Nc1ccc(Oc2ccc(Cl)cc2)cc1`, for which the Potency result in [1], in [20], in assay [4], in assay [5], in assay [7] and in [9] was “inactive” in each case. In assay [18], the Potency result is “inactive”. For the same molecule, the Potency in assay [3] is 54.5 µM (active); in assay [10] it was 34.4 µM (active). In addition, the outcome in assay [19], in assay [13], in assay [14], in [15] and in assay [16] was inactive.
As for `CCc1nn(CCCN2CCN(c3cccc(Cl)c3)CC2)c(=O)n1CCOc1ccccc1`, the results for the Potency in [1], in assay [3] and in [10] were 15 µM (active), 29.8 µM (active) and 26.6 µM (active), respectively. The Potency entry in assay [20], in assay [6], in assay [9] and in assay [18] was “inactive” throughout. Also, the call in assay [19], in assay [13], in assay [14], in [15] and in assay [16] was inactive.
